# Experimental data as given in PubChem BioAssay (EPA / NIEHS).
# Calls of active or inactive are those of the source. The calls were made as follows: active = hit-call score of the fitted dose curve at least 0.9, where 1 is the maximum; inactive = score below 0.9.
# Test: CEETOX_H295R_CORTIC: CeeTox H295R High-throughput Steroidogenesis Assay for Corticosterone (CORTIC) (AID 2283437);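 also: corticosterone secreted into medium quantified by mass spectrometry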
# Details: actives raise or lower the signal
# Description: CEETOX_H295R is a cell-based, multiplexed-readout assay that uses H295R, a human adrenal gland cell line, with measurements taken at 48 hours after chemical dosing in a 96-well plate.CEETOX_H295R_CORTIC is one of 23 assay component(s) measured or calculated from the CEETOX_H295R assay. It is designed to make measurements of hormone induction, a form of inducible reporter, as detected with absorbance signals by HPLC-MS-MS technology.Data from the assay component CEETOX_H295R_CORTIC was analyzed into 1 assay endpoint. This assay endpoint, CEETOX_H295R_CORTIC, was analyzed with bidirectional fitting relative to DMSO as the negative control and baseline of activity. Using a type of inducible reporter, gain or loss-of-signal activity using HPLC-MS-MS was used to understand synthesis of Corticosterone in H295R cell line at 48hr of chemical exposure. To generalize the intended target to other relatable targets, this assay endpoint is annotated to the steroid hormone intended target family, where the subfamily is glucocorticoids.
# Cell culture and media preparation procedures were conducted in accordance with OECD Test No. 456 guidelines, with minor modifications. H295R cells (ATCC CRL-2128) were expanded for 5 passages and frozen in batches in liquid nitrogen. Prior to the steroidogenesis assay, H295R cells were thawed and passed at least 4 times. The maximum passage was 10. Cells were maintained in a 1:1 mixture of DMEM/F12 supplemented with 5ml/L ITS+ Premix (BD Bioscience) and 12.5 ml/L Nu-Serum (BD Bioscience). After seeding cells into 96-well plates at 50-60% confluency, cells were allowed to adhere overnight. Prior to chemical testing, culture medium was replaced with 175 uL medium containing 10 uM forskolin to stimulate steroidogenesis for 48 hours. Following prestimulation, forskolin medium was replaced with medium containing test chemical solubilized in DMSO (ensuring a final concentration of 0.1% DMSO). Test chemicals were incubated for 48 hours, then the medium was removed and split into 2 vials containing approximately 75uL each, and stored at -80 C prior to hormone analysis. For steroid quantification, media samples were shipped to OpAns, LLC (Durham, NC) on dry ice, and samples were thawed to room temperature prior to liquid-liquid extraction. Steroid hormones were extracted from media samples using methyl tertbutyl ether (MTBE). An extra derivatization with dansyl chloride was included for estrogen (estrone and estradiol) detection only. Steroid hormones were separated by HPLC, eluted using a reverse phase C18 gradient with electrospray positive ionization, followed by quantification by tandem mass spectrometry (MS/MS). Data were acquired on a MassHunter Workstation Acquisition version B03.01 (Agilent Technologies, Inc.) and processed using MassHunter Quantitative Analysis for QQQ. Accuracy was determined for each hormone analyte from 3 standards to determine upper and lower limits of quantification (ULOQ and LLOQ, respectively) using a 7-point standard curve. Precision and accuracy of the extraction and quantification methods were calculated as the percent relative standard deviation (%RSD) of the spiked standards and percent spiked standard recovered, respectively. […] Test medium was removed following chemical exposure, and cell viability was evaluated in the same wells by MTT. MTT procedures were as follows: after removal of test medium, 500 uL of 0.5 mg/ml of 3-[4,5-dimethylthiazol-2-y]2,5-diphenyltetrazoliumbromide solution was added to the cells. Following a 4-hour incubation at 37 C and 5% CO2 to allow formazan-crystal formation, the MTT solution was removed and blue formazan salt crystals were solubilized using 500uL anhydrous isopropanol with shaking for 20 minutes. Absorbance was read at 570 and 650nm using a Packard Fusion microplate reader. Background correction of absorbance units was used to determine percent change relative to controls. […]
SMILES,outcome,AC50
C#CC(C)(C)NC(=O)c1cc(Cl)cc(Cl)c1,inactive,–
CCOP(=O)(NC(C)C)Oc1ccc(SC)c(C)c1 (centres undefined),inactive,–
COP(=O)(NC(C)=O)SC (centres undefined),inactive,–
CCCOCC(=Nc1ccc(Cl)cc1C(F)(F)F)n1ccnc1,inactive,–
CNc1cnn(-c2cccc(C(F)(F)F)c2)c(=O)c1Cl,inactive,–
FC(F)C(F)(F)OCC(Cn1cncn1)c1ccc(Cl)cc1Cl (centres undefined),inactive,–
CCNc1nc(Cl)nc(NC(C)(C)C#N)n1,inactive,–
CCCSP(=O)(OCC)SCCC,inactive,–
CNC(=O)Oc1cccc2c1OC(C)(C)O2,inactive,–
CCOP(=S)(OCC)Oc1ccc([N+](=O)[O-])cc1,inactive,–
CCCCN(CC)c1c([N+](=O)[O-])cc(C(F)(F)F)cc1[N+](=O)[O-],inactive,–
Nc1nc(N)nc(NC2CC2)n1,inactive,–
CNC(=O)ON=C(C)SC,inactive,–
COc1ccc(C(=CC(=O)N2CCOCC2)c2ccc(Cl)cc2)cc1OC,inactive,–
CCOC(=O)COc1cc(-c2nn(C)c(OC(F)F)c2Cl)c(F)cc1Cl,inactive,–
O=C(O)c1cc(Oc2ccc(C(F)(F)F)cc2Cl)ccc1[N+](=O)[O-],inactive,–
CCOP(=S)(OCC)Oc1ccc2c(C)c(Cl)c(=O)oc2c1,inactive,–
CSc1nnc(C(C)(C)C)c(=O)n1N,inactive,–
CCOP(=S)(OCC)Oc1cc(C)nc(C(C)C)n1,–,36.6 µM (active)
